Data from PubChem BioAssay (EPA / NIEHS).
The source made the active and inactive calls. How the source made its calls: active means hit-call score of the fitted dose curve at least 0.9, where 1 is the maximum; inactive means score below 0.9.

Assays:
Details in all cases: mRNA level, 48 h; actives raise or lower the signal
[1] = read-out: JUN Transcription Factor, JUN (gene 3725); test: LTEA_HepaRG_JUN: Life Technologies and Expression Analysis (LTEA) Assay for JUN Transcription Factor using HepaRG (AID 2283513)
Summary of the method: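 HepaRG, 48 h exposure, 8-pt half-log series top 100 uM, 0.5% DMSO, duplicate. JUN mRNA by qRT-PCR (Fluidigm), housekeeping-normalized (ACTB/GAPDH/POLR2A); bidirectional curve fit vs DMSO baseline.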

[2] = read-out: Lipase C (LIPC), LIPC (gene 3990); test: LTEA_HepaRG_LIPC: Life Technologies and Expression Analysis (LTEA) Assay for Lipase C (LIPC) using HepaRG (AID 2283514)
Summary of the method: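 LIPC expression was quantified by qRT-PCR against three housekeeping genes (ACTB, GAPDH, POLR2A). Differentiated human HepaRG cells received eight half-log doses (top 100 uM, 0.5% DMSO) in duplicate for 48 h; fitting bidirectional relative to DMSO.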

[3] = read-out: Lipoprotein lipase (LPL), LPL (gene 4023); test: LTEA_HepaRG_LPL: Life Technologies and Expression Analysis (LTEA) Assay for Lipoprotein lipase (LPL) using HepaRG (AID 2283515)
Summary of the method: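 LPL transcript levels quantified by TaqMan qRT-PCR against three housekeeping genes after 48 h chemical treatment of HepaRG cells. Eight-point half-log series from 100 uM in 0.5% DMSO, tested in duplicate; bidirectional fitting versus vehicle.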

[4] = read-out: MicroRNA 122 (MIR122), gene 406906; test: LTEA_HepaRG_MIR122: Life Technologies and Expression Analysis (LTEA) Assay for MicroRNA 122 (MIR122) using HepaRG (AID 2283516); further: the transcript read is the microRNA miR-122
Summary of the method: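 qRT-PCR read-out (TaqMan, Fluidigm array), normalized to three housekeeping genes; HepaRG cells dosed 48 h at 8 concentrations up to 100 uM in 0.5% DMSO, duplicate; gain or loss fitted against DMSO baseline.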

[5] = read-out: matrix metalloproteinase-10 (MMP10), MMP10 (gene 4319); test: LTEA_HepaRG_MMP10: Life Technologies and Expression Analysis (LTEA) Assay for matrix metalloproteinase-10 (MMP10) using HepaRG (AID 2283517)
Summary of the method: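 Expression measured by TaqMan qRT-PCR with ACTB/GAPDH/POLR2A normalisation after 48 h chemical exposure of HepaRG cells. Eight half-log concentrations, top 100 uM, 0.5% DMSO vehicle, duplicates; gain or loss fitted against vehicle.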

MYC, MYC (gene 4609) = test: LTEA_HepaRG_MYC: Life Technologies and Expression Analysis (LTEA) Assay for MYC using HepaRG (AID 2283518)
Summary of the method: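 MYC transcript changes, up or down relative to 0.5% DMSO, from TaqMan qRT-PCR normalized to three housekeeping genes. Human HepaRG cultures received chemicals for 48 h at eight half-log concentrations up to 100 uM, in duplicate.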

[6] = read-out: matrix metalloproteinase-3 (MMP3), MMP3 (gene 4314); test: LTEA_HepaRG_MMP3: Life Technologies and Expression Analysis (LTEA) Assay for matrix metalloproteinase-3 (MMP3) using HepaRG (AID 2283519)
Summary of the method: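 Fluidigm-based TaqMan qRT-PCR, normalized to ACTB, GAPDH and POLR2A and fitted bidirectionally versus 0.5% DMSO, measured transcript levels. Treatment: duplicate 48 h exposures of HepaRG cells, ~100,000/well, to eight half-log concentrations topping at 100 uM.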

[7] = read-out: Paternally Expressed 10 (PEG10), PEG10 (gene 23089); test: LTEA_HepaRG_PEG10: Life Technologies and Expression Analysis (LTEA) Assay for Paternally Expressed 10 (PEG10) using HepaRG (AID 2283520)
Summary of the method: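 qRT-PCR read-out: PEG10 mRNA normalised to three housekeeping genes, fitted bidirectionally against 0.5% DMSO vehicle. HepaRG cells received test chemicals for 48 h in serum-free induction medium, 8 points, top 100 uM, half-log steps.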

[8] = read-out: Nuclear factor NF-kappa-B p105 subunit (Homo sapiens) (UniProt P19838); test: LTEA_HepaRG_NFKB1: Life Technologies and Expression Analysis (LTEA) Assay for Nuclear Factor Kappa B Subunit 1 (NFKB1) using HepaRG (AID 2283521);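 further: differentiated human HepaRG liver cells in serum-free induction medium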
Summary of the method: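 NFKB1 transcript was measured by TaqMan qRT-PCR on Fluidigm arrays, normalised to three housekeeping genes and fitted in both directions against 0.5% DMSO. HepaRG cells were dosed in duplicate for 48 h in serum-free induction medium, eight half-log steps from 100 uM.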

[9] = read-out: Protein phosphatase 2A (PPP2R4), PTPA (gene 5524); test: LTEA_HepaRG_PPP2R4: Life Technologies and Expression Analysis (LTEA) Assay for Protein phosphatase 2A (PPP2R4) using HepaRG (AID 2283522)
Summary of the method: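 HepaRG, 48 h exposure, 8-pt half-log series from 100 uM, 0.5% DMSO vehicle, duplicates. Readout: PPP2R4 mRNA, Fluidigm qRT-PCR, housekeeping-normalized. Bidirectional curve fit vs DMSO baseline.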

[10] = read-out: Phosphatase and tensin (PTEN), PTEN (gene 5728); test: LTEA_HepaRG_PTEN: Life Technologies and Expression Analysis (LTEA) Assay for Phosphatase and tensin (PTEN) using HepaRG (AID 2283523)
Summary of the method: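 Read-out: TaqMan qRT-PCR of PTEN transcript, normalized to three housekeeping genes, fitted in both directions against 0.5% DMSO. Differentiated human HepaRG cultures received chemicals for 48 h, eight-point half-log series topping at 100 uM.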

[11] = read-out: solute carrier (SLC22A1), SLC22A1 (gene 6580); test: LTEA_HepaRG_SLC22A1: Life Technologies and Expression Analysis (LTEA) Assay for solute carrier (SLC22A1) using HepaRG (AID 2283524)
Summary of the method: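 Transcript level of SLC22A1 quantified by qRT-PCR (normalized to three housekeeping genes) after 48 h chemical exposure of HepaRG cells, eight concentrations up to 100 µM, half-log steps, 0.5% DMSO vehicle. Gain or loss relative to DMSO fitted bidirectionally.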

[12] = read-out: Pyruvate Dehydrogenase Kinase 4 (PDK4), PDK4 (gene 5166); test: LTEA_HepaRG_PDK4: Life Technologies and Expression Analysis (LTEA) Assay for Pyruvate Dehydrogenase Kinase 4 (PDK4) using HepaRG (AID 2283525)
Summary of the method: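 Readout is qRT-PCR of PDK4 transcript, normalized to three housekeeping genes, with bidirectional fitting against 0.5% DMSO vehicle. Differentiated HepaRG cells were treated 48 h in serum-free induction medium, duplicate wells, eight-point half-log series topping at 100 uM.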

[13] = read-out: NAD(P)H dehydrogenase [quinone] 1 (NQO1), NQO1 (gene 1728); test: LTEA_HepaRG_NQO1: Life Technologies and Expression Analysis (LTEA) Assay for NAD(P)H dehydrogenase [quinone] 1 (NQO1) using HepaRG (AID 2283526)
Summary of the method: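 qRT-PCR read-out (Fluidigm TaqMan), normalized to three housekeeping genes, after 48 h chemical exposure of HepaRG cells. Concentrations: eight points, top 100 uM, half-log steps, 0.5% DMSO vehicle. Gain or loss of signal fitted relative to DMSO.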

[14] = read-out: Nuclear factor erythroid 2-related factor 2 (Homo sapiens) (UniProt Q16236); test: LTEA_HepaRG_NFE2L2: Life Technologies and Expression Analysis (LTEA) Assay for Nuclear factor erythroid 2-related factor 2 (NFE2L2) Transcription Factor using HepaRG (AID 2283527)
Summary of the method: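 NFE2L2 transcript level was read by qRT-PCR (housekeeping ACTB/GAPDH/POLR2A normalisation) after 48 h chemical treatment of HepaRG in serum-free induction medium. Duplicate 8-point half-log curves, top 100 uM, 0.5% DMSO vehicle; up- or down-regulation fitted against vehicle.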

[15] = read-out: succinate dehydrogenase complex iron sulfur subunit B (SDHB), SDHB (gene 6390); test: LTEA_HepaRG_SDHB: Life Technologies and Expression Analysis (LTEA) Assay for succinate dehydrogenase complex iron sulfur subunit B (SDHB) using HepaRG (AID 2283528)
Summary of the method: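 SDHB transcript level read by TaqMan qRT-PCR, housekeeping-normalised (ACTB, GAPDH, POLR2A), after 48 h chemical treatment of plated HepaRG cells; eight concentrations top 100 uM, half-log steps, 0.5% DMSO, duplicates; fitted both directions against DMSO.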

[16] = read-out: Signal transducer and activator of transcription 3 (Homo sapiens) (UniProt P40763); test: LTEA_HepaRG_STAT3: Life Technologies and Expression Analysis (LTEA) Assay for Signal transducer and activator of transcription (STAT3) using HepaRG (AID 2283529)
Summary of the method: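 STAT3 transcript quantified by qRT-PCR against three housekeeping genes (ACTB, GAPDH, POLR2A), fitted both directions relative to DMSO. HepaRG cultures exposed 48 h to eight half-log concentrations, top 100 uM, 0.5% DMSO, serum-free induction medium.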

[17] = read-out: solute carrier (SLCO1B1), SLCO1B1 (gene 10599); test: LTEA_HepaRG_SLCO1B1: Life Technologies and Expression Analysis (LTEA) Assay for solute carrier (SLCO1B1) using HepaRG (AID 2283530)
Summary of the method: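 SLCO1B1 transcript levels were quantified by TaqMan qRT-PCR using three housekeeping genes for normalization. This followed 48 h chemical exposure (100 uM top, half-log, 8 points, 0.5% DMSO) of HepaRG liver cells, with gain or loss fitted relative to DMSO.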

[18] = read-out: sulfotransferase 2A1 (SULT2A1), SULT2A1 (gene 6822); test: LTEA_HepaRG_SULT2A1: Life Technologies and Expression Analysis (LTEA) Assay for sulfotransferase 2A1 (SULT2A1) using HepaRG (AID 2283531)
Summary of the method: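 Expression change of SULT2A1, by qRT-PCR with three housekeeping-gene normalization, was scored bidirectionally versus DMSO. Cells: differentiated HepaRG, dosed in duplicate for 48 h across 8 points, highest 100 µM, half-log dilution, 0.5% DMSO.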

[19] = read-out: Transforming Growth Factor (TGFA), TGFA (gene 7039); test: LTEA_HepaRG_TGFA: Life Technologies and Expression Analysis (LTEA) Assay for Transforming Growth Factor (TGFA) using HepaRG (AID 2283532)
Summary of the method: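 TGFA transcript quantified by qRT-PCR (Fluidigm arrays) against three housekeeping genes, after 48 hours chemical treatment of HepaRG cells. Top concentration 100 uM with half-log dilutions, 8 points, duplicates, 0.5% DMSO.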

Measured: AC50

Sequence of Nuclear factor erythroid 2-related factor 2 (Homo sapiens) (Q16236 whole entry, looked up): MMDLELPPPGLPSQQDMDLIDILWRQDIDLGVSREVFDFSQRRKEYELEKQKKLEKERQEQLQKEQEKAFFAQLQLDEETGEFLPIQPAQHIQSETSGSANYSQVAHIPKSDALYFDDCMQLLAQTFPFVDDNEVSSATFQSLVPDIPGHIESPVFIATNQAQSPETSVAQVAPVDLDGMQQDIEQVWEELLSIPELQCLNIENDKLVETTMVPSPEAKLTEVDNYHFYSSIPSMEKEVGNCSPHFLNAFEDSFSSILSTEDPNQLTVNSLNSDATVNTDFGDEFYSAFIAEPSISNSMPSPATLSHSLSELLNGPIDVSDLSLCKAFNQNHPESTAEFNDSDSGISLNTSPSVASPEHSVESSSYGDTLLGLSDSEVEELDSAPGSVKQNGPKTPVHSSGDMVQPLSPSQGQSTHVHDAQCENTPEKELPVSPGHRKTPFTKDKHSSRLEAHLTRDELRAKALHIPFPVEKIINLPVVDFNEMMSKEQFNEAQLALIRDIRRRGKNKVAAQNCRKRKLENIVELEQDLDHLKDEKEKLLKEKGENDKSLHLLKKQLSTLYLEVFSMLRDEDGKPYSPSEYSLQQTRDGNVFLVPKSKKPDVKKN
Sequence of Signal transducer and activator of transcription 3 (Homo sapiens) (P40763 whole entry, looked up): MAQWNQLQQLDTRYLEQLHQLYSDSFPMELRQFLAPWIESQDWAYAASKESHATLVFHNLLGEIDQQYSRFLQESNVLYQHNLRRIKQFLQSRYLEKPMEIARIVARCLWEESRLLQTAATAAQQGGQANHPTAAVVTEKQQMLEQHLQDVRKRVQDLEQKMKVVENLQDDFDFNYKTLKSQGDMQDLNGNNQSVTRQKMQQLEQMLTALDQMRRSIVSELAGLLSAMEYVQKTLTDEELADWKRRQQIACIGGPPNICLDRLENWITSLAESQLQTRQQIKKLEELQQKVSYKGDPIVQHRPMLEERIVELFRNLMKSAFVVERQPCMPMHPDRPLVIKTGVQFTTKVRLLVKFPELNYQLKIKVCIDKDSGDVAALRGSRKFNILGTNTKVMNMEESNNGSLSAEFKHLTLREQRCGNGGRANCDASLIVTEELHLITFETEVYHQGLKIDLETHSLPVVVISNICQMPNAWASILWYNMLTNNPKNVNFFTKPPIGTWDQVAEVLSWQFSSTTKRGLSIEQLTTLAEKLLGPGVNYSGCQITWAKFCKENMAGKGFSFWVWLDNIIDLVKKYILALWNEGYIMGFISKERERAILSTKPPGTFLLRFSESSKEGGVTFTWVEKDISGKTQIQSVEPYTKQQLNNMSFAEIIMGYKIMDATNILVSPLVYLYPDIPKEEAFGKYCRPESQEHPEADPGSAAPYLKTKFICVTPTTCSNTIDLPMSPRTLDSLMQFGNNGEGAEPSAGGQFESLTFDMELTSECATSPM
Sequence of Nuclear factor NF-kappa-B p105 subunit (Homo sapiens) (P19838 whole entry, looked up): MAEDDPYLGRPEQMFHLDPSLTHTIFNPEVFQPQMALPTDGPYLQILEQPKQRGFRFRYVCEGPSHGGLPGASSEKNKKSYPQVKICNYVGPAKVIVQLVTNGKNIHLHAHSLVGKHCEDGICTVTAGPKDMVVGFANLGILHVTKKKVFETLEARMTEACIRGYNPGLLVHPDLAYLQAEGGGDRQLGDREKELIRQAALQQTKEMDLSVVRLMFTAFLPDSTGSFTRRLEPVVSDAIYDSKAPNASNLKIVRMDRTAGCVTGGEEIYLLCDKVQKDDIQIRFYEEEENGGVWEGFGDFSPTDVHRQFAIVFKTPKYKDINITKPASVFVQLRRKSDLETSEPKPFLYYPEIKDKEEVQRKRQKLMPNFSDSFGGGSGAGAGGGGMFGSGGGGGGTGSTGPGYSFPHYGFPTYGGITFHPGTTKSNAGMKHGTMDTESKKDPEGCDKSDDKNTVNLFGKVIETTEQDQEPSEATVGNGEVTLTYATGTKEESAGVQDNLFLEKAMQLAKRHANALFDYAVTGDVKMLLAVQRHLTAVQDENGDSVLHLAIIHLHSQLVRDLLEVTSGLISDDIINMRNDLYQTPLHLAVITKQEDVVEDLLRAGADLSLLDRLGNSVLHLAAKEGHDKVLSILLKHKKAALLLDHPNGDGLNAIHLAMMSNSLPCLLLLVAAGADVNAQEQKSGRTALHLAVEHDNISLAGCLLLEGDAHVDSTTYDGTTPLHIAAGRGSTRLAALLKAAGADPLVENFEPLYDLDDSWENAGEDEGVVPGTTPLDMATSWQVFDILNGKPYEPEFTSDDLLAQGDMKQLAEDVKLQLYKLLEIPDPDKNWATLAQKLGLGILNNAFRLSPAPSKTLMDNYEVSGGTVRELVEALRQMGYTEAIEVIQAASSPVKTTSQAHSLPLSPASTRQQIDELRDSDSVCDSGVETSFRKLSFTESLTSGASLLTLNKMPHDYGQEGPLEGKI

CCCCCCCC/C=C\CCCCCCCC(=O)OC[C@@H](O)[C@H]1OC[C@H](O)[C@H]1O
inactive: all assays above

CCCCCCCCCC
inactive: all assays above

CC(C)CCCCCCOC(=O)C1CCCCC1C(=O)OCCCCCCC(C)C (stereo not given)
active: [3] 9.92 µM | [18] 9.92 µM
inactive: all other assays above

NC(=O)NN=Cc1ccc([N+](=O)[O-])o1
active: [1] 11.6 µM | [2] 0.233 µM | [5] 9.92 µM | MYC, MYC (gene 4609) 0.151 µM | [6] 0.256 µM | [13] 11.4 µM | [19] 0.196 µM
inactive: all other assays above

CCCCC(CC)C(=O)OCCOCCOCCOC(=O)C(CC)CCCC (stereo not given)
inactive: all assays above

CC(C)CC(C)O (stereo not given)
inactive: all assays above
